The results in this text go back to PubChem BioAssay (NCI).

The panel holds about 83,000 compounds, 20% with a hit somewhere; the sample as a whole holds those more often.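 Activity criterion: percent growth below 10, measured after cells in 96-well plates were exposed to a single compound concentration for 48 hours.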 A number with no mark means an inactive call. Calls of active or inactive are those of the source.

Experiment in all cases: NCI-60 one-dose screen, 48 h (100 = growth as untreated, 0 = no growth, -100 = all killed)
For one experiment, the system named is SR leukemia. The conditions noted are these: 10 µM.
A further experiment has as its system RPMI-8226 leukemia. The following applies: 10 µM.
A further experiment has as its system OVCAR-8 ovarian. The following applies: 10 µM.
In another experiment the test system is OVCAR-5 ovarian. The conditions noted are these: 10 µM.
A further experiment concerns OVCAR-4 ovarian. The following applies: 10 µM.
Another experiment has as its system SK-OV-3 ovarian. The conditions noted are these: 10 µM.
Another experiment deals with IGROV1 ovarian. The conditions noted are these: 10 µM.
For another experiment, the system named is OVCAR-3 ovarian. The following applies: 10 µM.
The test system of a further experiment is HS 578T breast. The conditions noted are these: 10 µM.
In a further experiment the test system is NCI/ADR-RES ovarian. The conditions noted are these: 10 µM.
A further experiment has as its system T-47D breast. The conditions noted are these: 10 µM.
The next experiment concerns BT-549 breast. The conditions noted are these: 10 µM.
The next experiment concerns MDA-MB-435 melanoma. The conditions noted are these: 10 µM.
The next experiment relates to SW-620 colon. The conditions noted are these: 10 µM.
A further experiment relates to MCF7 breast. The conditions noted are these: 10 µM unless noted.
The next experiment deals with HCT-116 colon. The following applies: 10 µM.
The test system of a further experiment is HCC-2998 colon. The conditions noted are these: 10 µM.
In the next experiment the test system is KM12 colon. The following applies: 10 µM.

As to `c1cc2cccc3c4cccc5cccc(c(c1)c23)c54`, the growth was 108% with SR leukemia; 113% in the experiment with RPMI-8226 leukemia; 112% in the experiment with OVCAR-8 ovarian; 106% in the experiment on OVCAR-5 ovarian; 95.5% with OVCAR-4 ovarian; 94.1% in the experiment with SK-OV-3 ovarian. Besides, the growth was 125% in the experiment with IGROV1 ovarian; 108% with OVCAR-3 ovarian; 112% in the experiment with HS 578T breast; 108% in the experiment on NCI/ADR-RES ovarian; 90.2% in the experiment with T-47D breast; 104% in the experiment with BT-549 breast. Moreover, the growth was 111% with MDA-MB-435 melanoma; 108% with SW-620 colon; 84% with MCF7 breast; 103% in the experiment on HCT-116 colon; 96.7% with HCC-2998 colon; 104% in the experiment on KM12 colon.

As to `CCCCCCCCCCC(C)Br` (stereo not given), the growth in the experiment on SR leukemia was 93.8%; in the experiment on RPMI-8226 leukemia it was 101%; in the experiment with OVCAR-8 ovarian, 108%; in the experiment with OVCAR-5 ovarian, 104%; with OVCAR-4 ovarian it was 109%; with SK-OV-3 ovarian it was 98.3%. Besides, the growth is 106% with IGROV1 ovarian; 108% with OVCAR-3 ovarian; 116% in the experiment with HS 578T breast; 105% in the experiment on NCI/ADR-RES ovarian; 99.2% in the experiment on T-47D breast; 105% with BT-549 breast. Further, the growth with MDA-MB-435 melanoma was 99.6%; in the experiment on SW-620 colon it was 106%; in the experiment with MCF7 breast it was 98.4%; in the experiment with HCT-116 colon it was 100%; with HCC-2998 colon, 91%; with KM12 colon, 107%.

For `c1ncc2[nH]cnc2n1`, the growth was 100% with SR leukemia; 91.9% in the experiment on RPMI-8226 leukemia; 95.6% in the experiment with OVCAR-8 ovarian; 96.7% with OVCAR-5 ovarian; 110% with OVCAR-4 ovarian; 90.8% in the experiment on SK-OV-3 ovarian. For the same compound, the growth in the experiment with IGROV1 ovarian was 92%; with OVCAR-3 ovarian, 110%; in the experiment with HS 578T breast, 114%; in the experiment with NCI/ADR-RES ovarian it was 104%; with T-47D breast, 94.5%; in the experiment with BT-549 breast it was 106%. Further, the growth is 108% with MDA-MB-435 melanoma; 96.7% with SW-620 colon; 93.5% with MCF7 breast; 92.4% in the experiment with HCT-116 colon; 93.7% in the experiment with HCC-2998 colon; 105% in the experiment on KM12 colon.

Turning to `Oc1ccccc1O`, the growth is 75.5% in the experiment with SR leukemia; 60.1% with RPMI-8226 leukemia; 86.3% in the experiment with OVCAR-8 ovarian; 106% in the experiment on OVCAR-5 ovarian; 77.4% in the experiment on OVCAR-4 ovarian; 120% in the experiment on SK-OV-3 ovarian. Further, the growth with IGROV1 ovarian was 79.1%; in the experiment on OVCAR-3 ovarian, 92.3%; with HS 578T breast it was 112%; with NCI/ADR-RES ovarian it was 90.2%; with T-47D breast, 95.2%; in the experiment on BT-549 breast, 96%. In addition, the growth was 110% in the experiment on MDA-MB-435 melanoma; 94.7% in the experiment with SW-620 colon; 82.5% with MCF7 breast; 87.6% with HCT-116 colon; 86.5% with KM12 colon.

As for `Nc1ccccc1C(=O)Nc1ccc(Cl)cc1Cl`, the growth in the experiment with SR leukemia is 50%; in the experiment with RPMI-8226 leukemia, 63.9%; in the experiment on OVCAR-8 ovarian, 83.1%; in the experiment with OVCAR-5 ovarian it was 100%; in the experiment on OVCAR-4 ovarian it was 87.5%; with SK-OV-3 ovarian it was 99.2%. The growth in the experiment on IGROV1 ovarian was 35.9%; with OVCAR-3 ovarian, 93.7%; with HS 578T breast, 87.4%; in the experiment on NCI/ADR-RES ovarian, 90.7%; in the experiment on T-47D breast it was 88%; in the experiment on BT-549 breast it was 99.2%. In addition, the growth in the experiment with MDA-MB-435 melanoma is 107%; with SW-620 colon, 85.9%; in the experiment on MCF7 breast it was 65.5%; in the experiment with HCT-116 colon it was 59.9%; in the experiment with HCC-2998 colon, 103%; in the experiment with KM12 colon it was 91%.

Regarding `O=C(O)c1ccnc(Br)c1`, the growth in the experiment with SR leukemia was 109%; in the experiment on RPMI-8226 leukemia, 115%; in the experiment on OVCAR-8 ovarian, 103%; in the experiment on OVCAR-5 ovarian, 107%; in the experiment on OVCAR-4 ovarian it was 107%; in the experiment on SK-OV-3 ovarian, 101%. Besides, the growth in the experiment on IGROV1 ovarian was 117%; in the experiment on OVCAR-3 ovarian it was 112%; in the experiment with HS 578T breast it was 107%; with NCI/ADR-RES ovarian it was 111%; with T-47D breast, 96.9%; in the experiment with BT-549 breast, 105%. The growth is 104% in the experiment with MDA-MB-435 melanoma; 103% in the experiment with SW-620 colon; 91.7% with MCF7 breast; 103% with HCT-116 colon; 107% in the experiment with HCC-2998 colon; 103% in the experiment with KM12 colon.

Turning to `CC(=O)c1ccc(N=C(C#N)C2=C(O)c3ccccc3C2=O)cc1`, the growth in the experiment on SR leukemia is 91.1%; with RPMI-8226 leukemia, 117%; in the experiment on OVCAR-8 ovarian it was 103%; in the experiment on OVCAR-5 ovarian, 119%; in the experiment on OVCAR-4 ovarian, 108%; with SK-OV-3 ovarian it was 95%. Further, the growth in the experiment with IGROV1 ovarian is 115%; with OVCAR-3 ovarian, 112%; in the experiment on HS 578T breast, 107%; in the experiment with NCI/ADR-RES ovarian, 105%; in the experiment on T-47D breast, 93.4%; with BT-549 breast it was 98.3%. The growth in the experiment with MDA-MB-435 melanoma was 110%; in the experiment on SW-620 colon, 114%; in the experiment with MCF7 breast, 83.1%; in the experiment with HCT-116 colon, 106%; with HCC-2998 colon, 98.1%; in the experiment on KM12 colon it was 107%.

In the case of `COc1cc(C2c3cc4c(cc3C3OC(=O)C2C3CO)OCO4)cc(OC)c1OC` (stereo not given), the growth in the experiment on SR leukemia was 4.01% (active); with RPMI-8226 leukemia, 18.3%; in the experiment on OVCAR-8 ovarian, 3.3% (active); in the experiment on OVCAR-5 ovarian, 27.1%; in the experiment on OVCAR-4 ovarian, 28.3%; with SK-OV-3 ovarian it was -7.31% (active). The growth in the experiment on IGROV1 ovarian is 13.7%; in the experiment with OVCAR-3 ovarian it was -21.9% (active); with HS 578T breast, 33.8%; in the experiment with NCI/ADR-RES ovarian, -2.7% (active); in the experiment on T-47D breast it was 70.6%; with BT-549 breast, -24.4% (active). The growth in the experiment on MDA-MB-435 melanoma was -45% (active); in the experiment with SW-620 colon, 23.1%; in the experiment on MCF7 breast, 17%; in the experiment on HCT-116 colon, 7.29% (active); in the experiment with HCC-2998 colon it was 19%; in the experiment with KM12 colon, 1.84% (active).

On to `CC(=O)OC(OC(C)=O)C1CCCO1` (stereo not given), for which the growth in the experiment on SR leukemia was 135%; in the experiment on RPMI-8226 leukemia, 114%; with OVCAR-8 ovarian, 103%; in the experiment on OVCAR-5 ovarian it was 100%; in the experiment on OVCAR-4 ovarian, 97.9%; in the experiment on SK-OV-3 ovarian, 105%. In addition, the growth with IGROV1 ovarian is 110%; with OVCAR-3 ovarian it was 114%; in the experiment with HS 578T breast, 105%; in the experiment on NCI/ADR-RES ovarian it was 94.5%; in the experiment on T-47D breast it was 101%; in the experiment with BT-549 breast, 95.8%. Besides, the growth is 108% with MDA-MB-435 melanoma; 107% in the experiment on SW-620 colon; 92.1% in the experiment with MCF7 breast; 91.3% in the experiment on HCT-116 colon; 101% in the experiment on KM12 colon.
